Data taken from PubChem BioAssay.
The source made the active and inactive calls.

Experiments:
[1] = biological target: Albumin (Bos taurus) (UniProt P02769); experiment: compounds binding labelled BSA control protein – biochemical, small-molecule microarray, Alexa647 label, 635/667 nm fluorescence, artefact control for SMM control protein annotation, profiling panel (AID 1118); conditions: BSA-A647 binding, fluorescence 635 nm, higher = more signal;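 also: score merges 667 nm emission intensity and signal-to-noise per printed compound spot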
Albumin (Bos taurus), sequence (P02769 whole entry, looked up): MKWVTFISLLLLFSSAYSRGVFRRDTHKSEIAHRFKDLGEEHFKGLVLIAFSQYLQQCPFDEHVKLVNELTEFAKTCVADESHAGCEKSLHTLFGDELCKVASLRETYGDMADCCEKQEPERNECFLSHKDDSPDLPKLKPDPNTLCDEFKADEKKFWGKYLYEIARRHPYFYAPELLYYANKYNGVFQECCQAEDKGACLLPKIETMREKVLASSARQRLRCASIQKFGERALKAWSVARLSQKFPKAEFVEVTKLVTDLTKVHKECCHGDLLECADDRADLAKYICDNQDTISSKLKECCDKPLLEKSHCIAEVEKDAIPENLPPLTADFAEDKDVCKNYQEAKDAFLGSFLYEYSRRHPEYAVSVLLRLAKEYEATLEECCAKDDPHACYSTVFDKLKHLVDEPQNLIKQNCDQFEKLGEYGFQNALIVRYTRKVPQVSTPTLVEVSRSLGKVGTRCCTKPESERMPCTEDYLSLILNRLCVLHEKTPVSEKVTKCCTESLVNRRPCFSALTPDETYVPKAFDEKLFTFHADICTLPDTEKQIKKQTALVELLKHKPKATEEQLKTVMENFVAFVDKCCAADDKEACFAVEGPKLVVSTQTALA

[2] = probe aXIP binding to arrayed compounds – biochemical, NeuroSMM set, 635/667 nm fluorescence, primary screen (AID 1119); conditions: small-molecule microarray, higher = more signal, called active from +8 up or from −8 down;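 also: probe is the protein aXip251-270 applied at 1 µg/mL to compound-printed slides; binding of probe to printed compounds measured as 667 nm fluorescence plus signal to noise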
[3] = probe aNOTCH3 binding on compound microarray – biochemical, small-molecule microarray, 635/667 nm fluorescence, primary screen (AID 1120); conditions: higher = more signal;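 also: probe is a biotin-tagged antibody raised against NOTCH3 rather than NOTCH3 protein; score merges spot fluorescence near 667 nm with spot signal to noise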
[4] = probe aNOTCH2 binding on compound microarray – biochemical, small-molecule microarray, 635/667 nm fluorescence, primary screen (AID 1121); conditions: higher = more signal;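 also: score merges feature fluorescence read at 667 nm with its signal to noise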
[5] = biological target: Carbonic anhydrase 2 (Homo sapiens) (UniProt P00918); experiment: compounds binding carbonic anhydrase 2 – biochemical, small-molecule microarray, Alexa647-labelled CAII, profiling panel (AID 1122); conditions: CAII-A647 binding fluorescence, higher = more signal
[6] = COS7 lysate on small-molecule microarray, probe aHis, 635 nm (AID 1123); conditions: COS7 cell lysate, fluorescence, higher = more signal;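 also: z-score combines 667nm fluorescence intensity with signal-to-noise per printed compound spot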
[7] = probe aLAP1 signal on lysate-treated microarray – cell lysate, small-molecule microarray, COS7 lysate, primary screen (AID 1124); conditions: probe aLAP1, fluorescence, higher = more signal;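 also: lysate comes from COS7 cells expressing LAP1 and is applied at 0.3 µg/mL; score merges spot fluorescence near 667 nm with signal-to-noise over triplicate slides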
[8] = tested on: Sam68 (KHDRBS1); experiment: compounds binding KHDRBS1 protein – biochemical, small-molecule microarray, 635 nm fluorescence, primary screen (AID 1125); conditions: higher = more signal;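 also: score merges 667 nm channel intensity with signal to noise over triplicate slides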
[9] = tested on: Chordin-like protein 2 (CHRDL2); experiment: compounds binding chordin-like 2 – biochemical, small-molecule microarray, 635 nm fluorescence, primary screen (AID 1126); conditions: fluorescence 635 nm, higher = more signal;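 also: printed compound slides probed with Chrdl2 protein at 4 µg/mL for 1 h at 4 C; score merges 667 nm emission intensity with signal to noise over three replicate slides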
[10] = biological target: Concanavalin-A (Canavalia ensiformis) (UniProt P02866); experiment: compounds binding concanavalin A lectin – biochemical, small-molecule microarray, Alexa647 label, 635 nm, artefact control for SMM control protein annotation, primary screen (AID 1127); conditions: ConA-A647 binding fluorescence, higher = more signal;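 also: z combines 667 nm emission intensity with signal-to-noise across three replicate slides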
Concanavalin-A (Canavalia ensiformis), sequence (P02866 whole entry, looked up): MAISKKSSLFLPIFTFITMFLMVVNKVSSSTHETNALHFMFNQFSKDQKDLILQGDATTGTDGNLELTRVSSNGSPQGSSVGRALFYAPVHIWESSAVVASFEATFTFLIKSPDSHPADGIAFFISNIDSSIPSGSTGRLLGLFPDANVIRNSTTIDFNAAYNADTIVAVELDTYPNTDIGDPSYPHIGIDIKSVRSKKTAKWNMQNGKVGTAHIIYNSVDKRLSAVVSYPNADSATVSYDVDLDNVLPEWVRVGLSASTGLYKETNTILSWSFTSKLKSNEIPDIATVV

[11] = compounds binding Alexa647 anti-His antibody – biochemical, small-molecule microarray, 635 nm fluorescence, artefact control for SMM control protein annotation, primary screen (AID 1128); conditions: higher = more signal;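 also: score merges feature fluorescence with signal-to-noise for each printed compound spot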
[12] = tested on: Human papillomavirus type 1a E7 protein (residues 1-88); experiment: HPV1a E7 small-molecule binders, primary screen, biochemical, small-molecule microarray, residues 1-88, 635 nm (AID 1129); conditions: small-molecule microarray binding, fluorescence 635 nm; higher = more signal
[13] = biological target: Focal adhesion kinase 1 (Homo sapiens) (UniProt Q05397); experiment: PTK2 protein binding on printed compound slides – biochemical, small-molecule microarray, 635/667 nm fluorescence, BSA, DTT, primary screen (AID 1130); conditions: 635 nm fluorescence, higher = more signal;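 also: composite of spot emission at 667 nm and signal to noise over triplicate slides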
Focal adhesion kinase 1 (Homo sapiens), sequence (Q05397 whole entry, looked up): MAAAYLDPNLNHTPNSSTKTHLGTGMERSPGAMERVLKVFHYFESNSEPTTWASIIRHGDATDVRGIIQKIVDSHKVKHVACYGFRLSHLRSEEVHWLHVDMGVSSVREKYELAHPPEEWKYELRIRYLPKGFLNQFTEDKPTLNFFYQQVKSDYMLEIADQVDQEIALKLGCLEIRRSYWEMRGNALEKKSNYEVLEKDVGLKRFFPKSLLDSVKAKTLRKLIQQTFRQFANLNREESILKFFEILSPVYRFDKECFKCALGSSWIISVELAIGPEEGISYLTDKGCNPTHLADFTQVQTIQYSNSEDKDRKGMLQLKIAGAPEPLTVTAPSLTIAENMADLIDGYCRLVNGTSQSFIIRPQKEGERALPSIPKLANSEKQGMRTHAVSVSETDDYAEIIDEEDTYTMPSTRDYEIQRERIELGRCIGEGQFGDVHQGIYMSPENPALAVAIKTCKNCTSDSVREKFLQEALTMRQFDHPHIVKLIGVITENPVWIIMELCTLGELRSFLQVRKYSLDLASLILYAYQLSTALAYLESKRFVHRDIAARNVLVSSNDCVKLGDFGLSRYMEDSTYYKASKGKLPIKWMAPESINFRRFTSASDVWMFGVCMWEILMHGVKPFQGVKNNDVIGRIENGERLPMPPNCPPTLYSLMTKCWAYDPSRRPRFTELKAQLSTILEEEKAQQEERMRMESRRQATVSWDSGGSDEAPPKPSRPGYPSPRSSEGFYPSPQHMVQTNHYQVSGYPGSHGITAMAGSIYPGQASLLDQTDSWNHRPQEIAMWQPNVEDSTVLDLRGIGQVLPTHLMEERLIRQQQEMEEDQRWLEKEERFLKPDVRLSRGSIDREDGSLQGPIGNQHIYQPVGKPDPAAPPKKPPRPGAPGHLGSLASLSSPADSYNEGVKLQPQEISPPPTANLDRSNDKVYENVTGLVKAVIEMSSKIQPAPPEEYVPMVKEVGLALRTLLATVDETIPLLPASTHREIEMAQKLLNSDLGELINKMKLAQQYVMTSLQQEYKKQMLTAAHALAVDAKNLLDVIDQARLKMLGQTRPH

[14] = tested on: Fibrinogen (Alexa647-labelled); experiment: Alexa647-fibrinogen binding to printed small molecules – biochemical, small-molecule microarray, 635/667 nm fluorescence, artefact control for SMM control-protein annotation, profiling panel (AID 1131); conditions: fibrinogen-A647 binding fluorescence, higher = more signal;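 also: z-score merges 667 nm fluorescence with per-spot signal-to-noise over triplicate slides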
[15] = biological target: Follistatin (Homo sapiens) (UniProt P19883); experiment: FST protein binding to printed compounds – biochemical, small-molecule microarray, 635/667 nm fluorescence, primary screen (AID 1132); conditions: 635 nm fluorescence, higher = more signal
Follistatin (Homo sapiens), sequence (P19883 whole entry, looked up): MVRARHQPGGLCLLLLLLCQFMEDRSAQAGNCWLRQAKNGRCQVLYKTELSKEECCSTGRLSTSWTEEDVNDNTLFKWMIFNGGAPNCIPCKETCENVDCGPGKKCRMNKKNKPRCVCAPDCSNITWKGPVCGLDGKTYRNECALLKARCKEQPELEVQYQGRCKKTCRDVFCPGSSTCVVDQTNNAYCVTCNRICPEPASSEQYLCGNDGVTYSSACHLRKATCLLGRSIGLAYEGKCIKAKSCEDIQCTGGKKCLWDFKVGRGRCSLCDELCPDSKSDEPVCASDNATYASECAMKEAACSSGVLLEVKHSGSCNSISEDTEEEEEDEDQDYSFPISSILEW

[16] = biological target: Fibroblast growth factor 2 (Homo sapiens) (UniProt P09038); experiment: basic fibroblast growth factor binding to printed compounds – biochemical, small-molecule microarray, 635/667 nm fluorescence, primary screen (AID 1133); conditions: FGF2, fluorescence 635/667, higher = more signal
Fibroblast growth factor 2 (Homo sapiens), sequence (P09038 whole entry, looked up): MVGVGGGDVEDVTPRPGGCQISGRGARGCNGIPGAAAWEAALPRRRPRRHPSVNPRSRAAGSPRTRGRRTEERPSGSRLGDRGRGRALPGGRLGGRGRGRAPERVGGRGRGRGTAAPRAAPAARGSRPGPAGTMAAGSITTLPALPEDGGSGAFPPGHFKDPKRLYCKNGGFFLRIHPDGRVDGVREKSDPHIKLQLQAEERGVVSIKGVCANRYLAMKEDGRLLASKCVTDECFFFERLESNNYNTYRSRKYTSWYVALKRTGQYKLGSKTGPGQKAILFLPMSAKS

[17] = JC-1 mitochondrial potential readout, lung cancer cells – cell-based, A549, JC-1 fluorescence, basal, 24 h, 100 nL, profiling panel (AID 1138); conditions: higher = more signal;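 also: A549 lung adenocarcinoma cells under basal conditions with no added stimulus; test concentration not given here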
[18] = tested on: Lefty1; experiment: Lefty1 protein binding to printed compounds – biochemical, small-molecule microarray, 635/667 nm fluorescence, primary screen (AID 1139); conditions: fluorescence 635/667, higher = more signal
[19] = tested on: wheat germ agglutinin (Triticum aestivum), Alexa647-labelled; experiment: Alexa647-WGA lectin binding to printed small molecules – biochemical, small-molecule microarray, 635/667 nm fluorescence, artefact control for SMM control-protein annotation, profiling panel (AID 1140); conditions: WGA-A647 binding, 635 nm fluorescence, higher = more signal;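 also: score merges 667 nm feature emission with signal to noise over triplicate slides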
[20] = biological target: Luciferin 4-monooxygenase (Photinus pyralis) (UniProt P08659); experiment: inhibition of purified Photinus pyralis luciferase – biochemical, luminescence, purified enzyme, 2006 set, primary screen (AID 1141); conditions: purified firefly luciferase, SteadyGlo luminescence, 30 min; higher = more signal, called active from +8 up or from −8 down;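 also: cell-free assay with purified firefly luciferase at 100 ng per well in PBS; test concentration not given here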
Luciferin 4-monooxygenase (Photinus pyralis), sequence (P08659 whole entry, looked up): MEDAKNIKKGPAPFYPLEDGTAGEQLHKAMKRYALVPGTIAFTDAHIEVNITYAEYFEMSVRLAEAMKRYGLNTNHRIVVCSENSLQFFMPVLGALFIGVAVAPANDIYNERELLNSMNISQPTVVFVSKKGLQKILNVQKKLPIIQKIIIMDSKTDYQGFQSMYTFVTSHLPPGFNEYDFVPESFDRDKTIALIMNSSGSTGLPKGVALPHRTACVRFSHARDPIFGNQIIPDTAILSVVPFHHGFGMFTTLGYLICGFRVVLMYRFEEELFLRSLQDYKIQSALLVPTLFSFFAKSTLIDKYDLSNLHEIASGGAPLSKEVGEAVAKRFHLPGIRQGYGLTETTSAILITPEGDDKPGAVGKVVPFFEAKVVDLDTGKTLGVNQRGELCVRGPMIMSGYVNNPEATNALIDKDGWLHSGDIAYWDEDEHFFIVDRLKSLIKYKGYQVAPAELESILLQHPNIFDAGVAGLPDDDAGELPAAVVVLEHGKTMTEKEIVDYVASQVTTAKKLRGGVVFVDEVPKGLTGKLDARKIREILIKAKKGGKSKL

Compound | composite z-score [1] | composite Z-score [2] | composite z-score [3] | composite z-score [4] | composite z-score [5] | composite z-score [6] | composite z-score [7] | composite z-score [8] | composite z-score [9] | composite z-score [10] | composite z-score [11] | composite z-score [12] | composite z-score [13] | composite z-score [14] | composite z-score [15] | composite z-score [16] | z-score [17] | composite z-score [18] | composite z-score [19] | z-score [20]
OCCCC1=CC(c2ccc(CN3CCCC3)cc2)N(Cc2sc3ccccc3c2Cl)CC1 (stereo not given) | -0.38 | -0.404 (inactive) | 0.191 | -0.0293 | 0.483 | 0.504 | -0.456 | 0.982 | 0.608 | 0.913 | 2.68 | 1.07 | 0.609 | 0.311 | 1.19 | 1.38 | 2.11 | 0.649 | 0.483 | -1.01 (inactive)
O=C1N(Cc2ccccc2)Cc2ccccc2[C@@H]2OC(c3ccc(OCCCO)cc3)=N[C@]12CCS(=O)(=O)c1ccccc1 | -0.0561 | 1.52 (inactive) | 0.0876 | 0.0607 | 0.484 | 2.23 | 0.0984 | 1.25 | 0.068 | 0.888 | 0.624 | 1.19 | 0.389 | 0.768 | 0.953 | 1.4 | -0.461 | -0.0333 | 1.04 | -0.929 (inactive)
O=C1O[C@@H](c2ccccc2)[C@@H](c2ccccc2)N2[C@@H](c3ccccc3OCCO)[C@]3(C(=O)Nc4ccc(C#CCCO)cc43)[C@@H](C(=O)N3CCCCCCC3)[C@H]12 | 0.366 | 10.6 (active) | 2.26 | 1.23 | 0.972 | 5.27 | 1.6 | 1.3 | 1.72 | 1.2 | 3.38 | 1.3 | 4.83 | 0.958 | 1.55 | 1.14 | 0.163 | 1.87 | 1.74 | 0.205 (inactive)
CC[C@H]1C2=C3C(CC[C@H]4C(OCc5ccc(F)cc5C(F)(F)F)OC[C@](C)([C@@H]34)N(C(=O)OC(C)(C)C)C2)C(COC)C1COC (stereo not given in full) | 0.515 | 0.0377 (inactive) | 0.0851 | -0.0372 | 0.687 | 1.1 | -0.115 | 0.0783 | -0.882 | 0.401 | -0.0372 | 0.0144 | -0.093 | -0.0416 | -0.0566 | -0.758 | 0.767 | -0.477 | 0.225 | 0.303 (inactive)
COc1ccc(-c2cc3c(c(CCc4ccccc4)n2)[Si](C(C)C)(C(C)C)OC3)cn1 | -0.0428 | 0.147 (inactive) | -0.152 | -0.169 | -0.173 | 0.132 | -0.376 | -0.296 | 0.105 | -0.0689 | 0.0933 | -0.765 | -0.192 | -0.284 | 0.323 | -0.025 | -0.585 | 0.496 | -0.289 | 1.17 (inactive)
CCOC(=O)c1ccc(NC(=O)O[C@H]2[C@H](OC(=O)Nc3ccc4c(c3)OCO4)[C@@H](OC(=O)Nc3ccc4c(c3)OCO4)[C@@H](OC)O[C@@H]2CO)cc1 | 0.862 | 0.805 (inactive) | 0.291 | -0.0226 | 0.516 | 2.56 | 0.535 | 1.31 | 0.0612 | 1.14 | 2.28 | 1.22 | 0.891 | 0.992 | 1.26 | 1.12 | -1.05 | 0.793 | 1.16 | -7.83 (inactive)
CC(C)(C)OC(=O)CC[C@@]1(C(=O)NCc2ccccc2)N=C(c2ccc(OCCCO)cc2)O[C@@H]1c1ccccc1N=[N+]=[N-] | 0.952 | 0.399 (inactive) | 0.66 | 0.115 | 0.73 | 2.97 | 0.935 | 1.29 | 0.134 | 1.04 | 1.63 | 1.25 | 1.22 | 0.951 | 1.39 | 1.58 | -1.16 | 0.432 | 1.07 | -11 (active)
O=C(NCC(F)(F)F)[C@@H]1c2ccccc2C(=O)N(Cc2ccccc2C(F)(F)F)[C@H]1c1ccc(CO)cc1 | 0.0104 | 1.89 (inactive) | -0.0824 | 0.0667 | 0.758 | 0.891 | 0.234 | 0.163 | -0.572 | -0.104 | 0.219 | -0.479 | -0.335 | -1.14 | 0.706 | 0.548 | 0.0955 | -0.569 | -0.885 | 0.461 (inactive)
CC(C)(C)OC(=O)CC[C@]1(C(=O)NCc2ccccc2)N=C(c2ccc(OCCCO)cc2)O[C@H]1c1ccccc1CN=[N+]=[N-] | 0.75 | -1 (inactive) | 0.526 | -0.127 | 0.68 | 2.45 | 0.583 | 1.3 | -0.0873 | 0.769 | 2 | 1.23 | -0.221 | 0.985 | 1.48 | 1.75 | 2.45 | 1.33 | 0.571 | -2.11 (inactive)
C=C(C(=O)CC[C@@H](OC(C)=O)c1ccc(CO)o1)C(C)C | -0.307 | 1.58 (inactive) | 0.706 | -0.0911 | 0.846 | 0.445 | 0.119 | 0.285 | 0.8 | 0.771 | 0.922 | -0.218 | -0.26 | 0.454 | 1.33 | 1.49 | -0.246 | 1.59 | -0.0963 | -1.76 (inactive)
C[C@@H]1ON(c2ccc(C(=O)OC(C)(C)C)cc2)[C@H](c2ccc(O)cc2)[C@H]1C(=O)N1C(=O)OC[C@H]1Cc1ccccc1 | 0.31 | 0.522 (inactive) | 0.0836 | -0.0449 | 0.217 | 0.58 | 0.581 | 1.31 | 0.448 | 1.03 | 0.249 | 1.03 | 0.437 | 0.584 | 0.472 | 0.382 | -1.49 | 1.29 | 0.828 | -0.416 (inactive)
